The nature of this experiment: NCI Yeast Anticancer Drug Screen. Data for the mlh1 rad18 strain (AID 175). Conditions: S. cerevisiae mlh1 rad18 strain growth inhibition, active compounds read high. Here is the method:
Growth inhibition of yeast strains with defined genetic alterations is measured as a screen for potential anti-cancer activity. Selected strains with alterations in DNA damage repair or cell cycle control were exposed to compounds and growth inhibition was measured relative to vehicle treated controls. The strain used in this assay is mlh1 rad18

[1] abbreviates: at 5.0 µM (retest, dose inferred, filed as 0.5).
Setting [2] is: at 50.0 µM (retest, dose inferred, filed as 5.0).

This is part of a sample that, as a whole, favours compounds with a hit. Of some 79,000 tested, about 15% had one in any assay. Values without a mark were called inactive. Active and inactive are the calls of the source. Cut-off read from the data, not from the text of the source: active = growth inhibition above about 70%; inactive = the rest.

Turning to `COS(=O)c1cc(Cl)cc(Cl)c1OC(=O)CSSCC(=O)Oc1c(Cl)cc(Cl)cc1S(=O)OC` (configuration not stated), the growth inhibition under setting [1] was 84% (active), the growth inhibition under setting [2] is 99% (active) and the growth inhibition (at 50.0 µM) was 99% (active).
For the compound `O=C(Sc1ccccc1)C1OC12CCCCC2` (configuration not stated), the growth inhibition under setting [1] is -122%, the growth inhibition under setting [2] was -90% and the growth inhibition (at 50.0 µM) is 50.1%.
The matching figures for `COc1cc(NCCCCCNC(C)C)c2ncc(C)c(C)c2c1`: 9%, 27% and 55.4%.
For the compound `S=c1sc2ccccc2n1CNc1ccccc1`, the growth inhibition under setting [1] was 5%, the growth inhibition under setting [2] is -11% and the growth inhibition (at 50.0 µM) was 69.3%.
The matching figures for `CC(=O)Nc1ccc(O)c(=O)cc1`: 19%, 97% (active) and 97.2% (active).
For the compound `COc1ccccc1C(c1cc2c(cc1O)OCO2)N1CCOCC1` (configuration not stated), the growth inhibition under setting [1] is 6%, the growth inhibition under setting [2] was 98% (active) and the growth inhibition (at 50.0 µM) is 42.4%.
In the case of `Cc1ccsc1/C=N/Nc1cc(C)c2cccc(C)c2n1`, the growth inhibition reads like this: under setting [1], -8%; under setting [2], 57%; (at 50.0 µM) 63.2%.
The matching figures for `COC(=O)c1nnn(-c2cc(Cl)ccc2Cl)c1C(=O)c1ccc(Cl)c(Cl)c1`: 17%, 99% (active) and 99% (active).
The matching figures for `Nc1ncc2ccccc2c1-c1ccc(NC(=O)CCCl)cc1`: -2%, 55% and 45%.
With `CCN1C2=NCCN2S(=O)(=O)c2ccccc21`, the growth inhibition was 20% under setting [1], 13% under setting [2] and -5.3% (at 50.0 µM).
The matching figures for `Nc1ccc(CSc2ccc(Cl)cc2)cc1Cl`: 1%, 99% (active) and 13.7%.
In the case of `CSC(=S)n1nc(-c2cccs2)c(N=Nc2ccc(Cl)cc2)c1C(F)(F)F`, the growth inhibition was 19% under setting [1], 56% under setting [2] and 96.1% (active) (at 50.0 µM).
As for `Nc1ccccc1/C=C/c1c[nH]c2ccccc12`, the growth inhibition was 9% under setting [1], 98% (active) under setting [2] and 97.3% (active) (at 50.0 µM).
Take `CN(C)c1ccc(/C=C/c2nc3ccccc3s2)cc1`: the growth inhibition was 30% under setting [1], 91% (active) under setting [2] and 83.3% (active) (at 50.0 µM).

For the origin of these results see PubChem BioAssay (NCI).
